Laboratory results as given in PubChem BioAssay (NCI).
Several values for one entry are separate records, joined by “and”; a condition that tells them apart may be missing. Equal entries are not always repeated. The panel holds about 83,000 compounds, 20% with a hit somewhere; the sample as a whole holds those more often.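 Assay: single dose, 48 h. Readout: percent growth (0 = no net growth; negative = cell death). Active: <10.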 Activity calls are given as the source filed them.

Key:
Assay in all cases: NCI-60 one-dose screen, 48 h (100 = growth as untreated, 0 = no growth, -100 = all killed)
Settings in all cases: 10 µM unless noted
[1] = system: T-47D breast
[2] = system: BT-549 breast
[3] = system: MDA-MB-435 melanoma
[4] = system: SW-620 colon
[5] = system: MCF7 breast
[6] = system: HCT-116 colon
[7] = system: HCC-2998 colon
[8] = system: KM12 colon

| Structure (SMILES) | growth [1] | growth [2] | growth [3] | growth [4] | growth [5] | growth [6] | growth [7] | growth [8] |
| --- | --- | --- | --- | --- | --- | --- | --- | --- |
| CC(=O)Oc1ccc(C2(c3ccc(OC(C)=O)cc3)C(=O)Nc3ccccc32)cc1 | -26.3% (active) and -22.5% (active) | -33.3% (active) and -8.43% (active) | 110% (inactive) and 126% (inactive) | 98.2% (inactive) and 104% (inactive) | 9.09% (active) and 15.1% (inactive) | 84.9% (inactive) and 84.5% (inactive) | -3.15% (active) and 44.8% (inactive) | 71.3% (inactive) and 61.9% (inactive) |
| CCNC1=CC(=O)c2ncccc2C1=O | 86.1% (inactive) | -27.8% (active) | -91.7% (active) | 13.8% (inactive) | -13.2% (active) | 2.73% (active) | 29.8% (inactive) | 48.2% (inactive) |
| O=C1C=CC(=O)N1Cc1ccco1 | 91.7% (inactive) | 100% (inactive) | 95.8% (inactive) | 58.4% (inactive) | 62% (inactive) | 52.5% (inactive) | 101% (inactive) | 103% (inactive) |
| COc1ccc([N+](=O)[O-])cc1OC | 103% (inactive) and 102% (inactive) | 110% (inactive) | 109% (inactive) and 107% (inactive) | 91.8% (inactive) and 110% (inactive) | 87.5% (inactive) and 96.7% (inactive) | 96.5% (inactive) and 102% (inactive) | 105% (inactive) | 109% (inactive) and 120% (inactive) |
| CCOCCC(=O)O | 94.1% (inactive) | 107% (inactive) | 108% (inactive) | 101% (inactive) | 104% (inactive) | 97.3% (inactive) | 123% (inactive) | 117% (inactive) |
| COc1ccc(CCN=Cc2ccc(Cl)cc2)cc1OC | 97% (inactive) | 107% (inactive) | 113% (inactive) | 102% (inactive) | 96.1% (inactive) | 104% (inactive) | 105% (inactive) | 102% (inactive) |
| CCOC(=O)C1=CC(=O)CC(C)(C)O1 | 110% (inactive) and 107% (inactive) | 99.2% (inactive) and 117% (inactive) | 119% (inactive) and 111% (inactive) | 96.5% (inactive) and 105% (inactive) | 109% (inactive) | 96.8% (inactive) and 110% (inactive) | 102% (inactive) and 108% (inactive) | 107% (inactive) and 76.9% (inactive) |
| O=S(=O)(O)c1ccc2cc(O)ccc2c1 | 102% (inactive) | 105% (inactive) | 107% (inactive) | 99.9% (inactive) | 99.8% (inactive) | 108% (inactive) | 109% (inactive) |  |
| N#CC1c2ccccc2C=CN1C(=O)c1ccccc1 (configuration not stated) | 106% (inactive) and 103% (inactive) | 115% (inactive) and 139% (inactive) | 98.7% (inactive) and 87.8% (inactive) | 94.8% (inactive) and 103% (inactive) | 93.1% (inactive) and 114% (inactive) | 107% (inactive) and 92% (inactive) | 109% (inactive) and 115% (inactive) |  |
| COc1ccc(C(=O)C(O)c2ccc(OC)cc2)cc1 (configuration not stated) | 103% (inactive) and 92.8% (inactive) | 109% (inactive) and 98.9% (inactive) | 117% (inactive) and 111% (inactive) | 105% (inactive) and 107% (inactive) | 96.7% (inactive) and 98.1% (inactive) | 102% (inactive) and 93% (inactive) | 111% (inactive) and 108% (inactive) |  |
| COc1cc(NCCCCCNC(C)C)c2ncccc2c1 | 82.3% (inactive) | 89.1% (inactive) | 97.8% (inactive) and 106% (inactive) | 87.2% (inactive) and 106% (inactive) | 85.3% (inactive) and 86.4% (inactive) | 96.9% (inactive) and 90.3% (inactive) | 102% (inactive) and 90.2% (inactive) |  |
| CC1(C)CC(=O)NC1=O | 91.5% (inactive) | 104% (inactive) | 94.9% (inactive) | 107% (inactive) | 93.6% (inactive) | 96.5% (inactive) | 102% (inactive) | 102% (inactive) |
| Nc1c(Cl)cc2c(c1Br)C(=O)c1ccccc1C2=O | 76% (inactive) | 114% (inactive) | 105% (inactive) | 99.6% (inactive) | 99.8% (inactive) | 96.7% (inactive) | 101% (inactive) | 106% (inactive) |
| ON=C(C1CCCCC1)C1CCCCC1 | 87.3% (inactive) | 108% (inactive) | 103% (inactive) | 102% (inactive) | 93.3% (inactive) | 100% (inactive) | 109% (inactive) | 95.5% (inactive) |
| CC(NC(=O)CCl)c1ccccc1 (configuration not stated) | 103% (inactive) | 95.3% (inactive) | 99.7% (inactive) | 96.4% (inactive) | 94% (inactive) | 97.6% (inactive) | 106% (inactive) | 105% (inactive) |
| CC(=O)Oc1cc(C(C)C)c(OCCN(C)C)cc1C | 90% (inactive) and 86.2% (inactive) | 119% (inactive) and 100% (inactive) | 99.2% (inactive) and 99.4% (inactive) | 104% (inactive) and 100% (inactive) | 109% (inactive) and 95.7% (inactive) | 107% (inactive) and 102% (inactive) | 99.6% (inactive) and 113% (inactive) | 102% (inactive) and 110% (inactive) |
| O=c1[nH]c(=O)n(C2OC(CO)C(O)C2O)cc1I (configuration not stated) | 105% (inactive) and 100% (inactive) | 143% (inactive) and 108% (inactive) | 106% (inactive) and 95% (inactive) | 101% (inactive) | 89% (inactive) and 107% (inactive) | 109% (inactive) and 95.8% (inactive) | 109% (inactive) and 95.8% (inactive) | 109% (inactive) and 100% (inactive) |
| CCCCCCCCCCCCCCCCC(=O)O | 104% (inactive) | 112% (inactive) | 109% (inactive) | 105% (inactive) | 93.9% (inactive) | 101% (inactive) | 96.8% (inactive) | 105% (inactive) |
| CC(C)(C)OC(=O)NCCc1ccc(N)cc1 | 94.8% (inactive) | 98.1% (inactive) | 101% (inactive) | 97.6% (inactive) | 99.2% (inactive) | 112% (inactive) | 107% (inactive) |  |
| CC1OS(=O)OC1C (configuration not stated) | 93% (inactive) | 105% (inactive) and 104% (inactive) | 99.3% (inactive) and 101% (inactive) | 105% (inactive) and 98.3% (inactive) | 91.2% (inactive) and 93.9% (inactive) | 105% (inactive) and 102% (inactive) | 99.3% (inactive) and 118% (inactive) | 107% (inactive) and 97.5% (inactive) |
| NC(=O)Cc1nc(O)cc(=O)[nH]1 | 88.5% (inactive) | 109% (inactive) | 106% (inactive) | 104% (inactive) | 95.5% (inactive) | 110% (inactive) | 100% (inactive) | 106% (inactive) |
| COC(=O)c1nc(N)nc(C(=O)OC)c1C(=O)c1ccc(F)cc1 | 105% (inactive) | 120% (inactive) | 107% (inactive) | 110% (inactive) | 97.1% (inactive) | 110% (inactive) | 110% (inactive) | 107% (inactive) |
| Cc1ccc(S(=O)(=O)n2ccnc2)cc1 | 96.8% (inactive) | 122% (inactive) | 108% (inactive) | 109% (inactive) | 99% (inactive) | 98% (inactive) | 102% (inactive) |  |
| CC(C)=NOC(C)C(=O)O (configuration not stated) | 107% (inactive) | 98% (inactive) | 97.2% (inactive) | 103% (inactive) | 97% (inactive) | 95.7% (inactive) | 100% (inactive) | 114% (inactive) |
| CCc1ccccc1-n1[nH]c(C)c(C=N)c1=O | 126% (inactive) | 108% (inactive) | 104% (inactive) | 106% (inactive) | 94.1% (inactive) | 120% (inactive) | 118% (inactive) | 102% (inactive) |
| CC(=O)c1cccc(OC(=O)c2ccccc2)c1 | 102% (inactive) | 120% (inactive) | 117% (inactive) | 106% (inactive) | 85.2% (inactive) | 90.1% (inactive) | 101% (inactive) | 110% (inactive) |
